# Reference: PubChem BioAssay (EPA / NIEHS)
# Active and inactive are the calls of the source. How the source made its calls: active means hit-call score of the fitted dose curve at least 0.9, where 1 is the maximum; inactive means score below 0.9.
# Experiments:
# [1] = read-out: Low-density lipoprotein receptor (LDLR), LDLR (gene 3949); test: BSK_CASM3C_LDLR: BioMAP Diversity Plus: CASM3C Assay for Low-density lipoprotein receptor (LDLR) Biomarker Activity (AID 2283045); settings: primary human coronary artery smooth muscle cells; actives raise or lower the signal;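 further: LDLR protein level on the cell surface quantified by ELISA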
# [2] = read-out: Monocyte Chemoattractant Protein-1 (MCP1), CCL2 (gene 6347); test: BSK_CASM3C_MCP1: BioMAP Diversity Plus: CASM3C Assay for Monocyte Chemoattractant Protein-1 (MCP1) Biomarker Activity (AID 2283046); settings: primary human coronary artery smooth muscle cells; actives raise or lower the signal
# [3] = BSK_CASM3C_Proliferation: Cell Proliferation Assessment in the BioMAP Diversity Plus: CASM3C Assay (AID 2283047); settings: primary human coronary artery smooth muscle cells;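 further: sulforhodamine B total protein stain as relative cell number at 560 nm; sub-confluent cells exposed 48 h before staining; fitted both ways against DMSO so gain or loss of cell number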
# [4] = read-out: serum amyloid A (SAA), SAA1 (gene 6288); test: BSK_CASM3C_SAA: BioMAP Diversity Plus: CASM3C Assay for serum amyloid A (SAA) Biomarker Activity (AID 2283049); settings: primary human coronary artery smooth muscle cells; actives raise or lower the signal
# [5] = BSK_CASM3C_SRB: Viability Assessment in the BioMAP Diversity Plus: CASM3C Assay (AID 2283050); settings: primary human coronary artery smooth muscle cells;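 further: cells exposed to compound for 24 h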
# [6] = read-out: Thrombomodulin, THBD (gene 7056); test: BSK_CASM3C_Thrombomodulin: BioMAP Diversity Plus: CASM3C Assay for Thrombomodulin Biomarker Activity (AID 2283051); settings: primary human coronary artery smooth muscle cells; actives raise or lower the signal;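 further: thrombomodulin protein level measured by ELISA 24 h after dosing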
# [7] = read-out: Tissue Factor, F3 (gene 2152); test: BSK_CASM3C_TissueFactor: BioMAP Diversity Plus: CASM3C Assay for Tissue Factor Biomarker Activity (AID 2283052); settings: primary human coronary artery smooth muscle cells; actives raise or lower the signal;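 further: cell surface tissue factor protein level read by ELISA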
# [8] = read-out: Interferon-gamma inducible Protein 10 (IP10), CXCL10 (gene 3627); test: BSK_hDFCGF_IP10: BioMAP Diversity Plus: hDFCGF Assay for Interferon-gamma inducible Protein 10 (IP10) Biomarker Activity (AID 2283053); settings: primary human foreskin fibroblasts; actives raise or lower the signal
# Outline: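 Cells: human dermal foreskin fibroblasts. Exposure: 24 h post-dosing. Detection: IP-10 ELISA, with values expressed against DMSO controls and fitted in both directions.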
# [9] = read-out: Urokinase-type plasminogen activator receptor (uPAR), PLAUR (gene 5329); test: BSK_CASM3C_uPAR: BioMAP Diversity Plus: CASM3C Assay for Urokinase-type plasminogen activator receptor (uPAR) Biomarker Activity (AID 2283054); settings: primary human coronary artery smooth muscle cells; actives raise or lower the signal;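 further: cell-surface uPAR protein level quantified by ELISA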
# [10] = read-out: Vascular cell adhesion molecule 1 (VCAM1), VCAM1 (gene 7412); test: BSK_CASM3C_VCAM1: BioMAP Diversity Plus: CASM3C Assay for Vascular cell adhesion molecule 1 (VCAM1) Biomarker Activity (AID 2283055); settings: primary human coronary artery smooth muscle cells; actives raise or lower the signal;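 further: VCAM-1 protein level quantified by ELISA on the cells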
# [11] = read-out: Collagen III, COL3A1 (gene 1281); test: BSK_hDFCGF_CollagenIII: BioMAP Diversity Plus: hDFCGF Assay for Collagen III Biomarker Activity (AID 2283056); settings: primary human foreskin fibroblasts; actives raise or lower the signal
# Outline: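 Response relative to DMSO, fitted in both directions, reflects ELISA-measured collagen III in human primary skin fibroblasts 24 h after compound addition.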
# [12] = read-out: Epidermal growth factor receptor (EGFR), EGFR (gene 1956); test: BSK_hDFCGF_EGFR: BioMAP Diversity Plus: hDFCGF Assay for Epidermal growth factor receptor (EGFR) Biomarker Activity (AID 2283057); settings: primary human foreskin fibroblasts; actives raise or lower the signal
# Outline: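 Dosing human primary skin fibroblasts, then measuring surface EGFR by ELISA at 24 h, gives the endpoint; gains and losses relative to DMSO were fitted in both directions.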
# [13] = read-out: Interleukin-8 (IL8), CXCL8 (gene 3576); test: BSK_hDFCGF_IL8: BioMAP Diversity Plus: hDFCGF Assay for Interleukin-8 (IL8) Biomarker Activity (AID 2283058); settings: primary human foreskin fibroblasts; actives raise or lower the signal
# Outline: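 Fibroblast monolayers (human foreskin, hDFCGF) received test chemical for 24 h before ELISA detection of IL-8; either increases or decreases relative to DMSO count as activity.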
# [14] = BSK_hDFCGF_Proliferation: Cell Proliferation Assessment in the BioMAP Diversity Plus: hDFCGF Assay (AID 2283059); settings: primary human foreskin fibroblasts;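 further: curves fitted for both rise and fall of signal versus DMSO baseline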
# Outline: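 Total protein read at 560 nm after 0.1% SRB staining of TCA-fixed human skin fibroblasts, […]. Activity is fitted in both directions relative to DMSO as baseline.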
# [15] = read-out: Monokine induced gamma interferon (MIG), CXCL9 (gene 4283); test: BSK_hDFCGF_MIG: BioMAP Diversity Plus: hDFCGF Assay for Monokine induced gamma interferon (MIG) Biomarker Activity (AID 2283063); settings: primary human foreskin fibroblasts; actives raise or lower the signal
# Outline: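 Endpoint derived by bidirectional fitting relative to DMSO; MIG quantified via ELISA in primary human foreskin fibroblasts harvested 24 h after dosing.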
# [16] = read-out: Matrix Metallopeptidase 1 (MMP1), MMP1 (gene 4312); test: BSK_hDFCGF_MMP1: BioMAP Diversity Plus: hDFCGF Assay for Matrix Metallopeptidase 1 (MMP1) Biomarker Activity (AID 2283064); settings: primary human foreskin fibroblasts; actives raise or lower the signal
# Outline: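 MMP1 levels quantified by ELISA 24 h after dosing human dermal fibroblast cultures, with parallel SRB total-protein staining for overt cytotoxicity. Data fitted in both directions against DMSO baseline.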
# [17] = read-out: Vascular cell adhesion molecule 1 (VCAM1), VCAM1 (gene 7412); test: BSK_hDFCGF_VCAM1: BioMAP Diversity Plus: hDFCGF Assay for Vascular cell adhesion molecule 1 (VCAM1) Biomarker Activity (AID 2283065); settings: primary human foreskin fibroblasts; actives raise or lower the signal;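 on AC50: VCAM-1 protein level quantified by ELISA after 24 h chemical exposure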
# Outline: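 Measured after 24 h chemical treatment of primary human skin fibroblasts, VCAM-1 was detected by ELISA and concentration-response analysed in both directions versus DMSO vehicle.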
# [18] = read-out: Plasminogen activator inhibitor-1 (PAI1), SERPINE1 (gene 5054); test: BSK_hDFCGF_PAI1: BioMAP Diversity Plus: hDFCGF Assay for Plasminogen activator inhibitor-1 (PAI1) Biomarker Activity (AID 2283066); settings: primary human foreskin fibroblasts; actives raise or lower the signal
# Outline: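 Fibroblasts from human foreskin were treated with test chemical. After 24 h, PAI-1 was measured by ELISA. Activity was fitted in both directions relative to DMSO.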
# [19] = read-out: Interferon-gamma inducible Protein 10 (IP10), CXCL10 (gene 3627); test: BSK_KF3CT_IP10: BioMAP Diversity Plus: KF3CT Assay for Interferon-gamma inducible Protein 10 (IP10) Biomarker Activity (AID 2283068); settings: primary human keratinocytes with fibroblasts; actives raise or lower the signal
# Outline: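 Human keratinocyte plus foreskin fibroblast primary co-culture exposed to test chemical for 24 h; IP-10 measured by ELISA. Concentration-response fitted bidirectionally against DMSO control as baseline.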
# [20] = BSK_KF3CT_SRB: Viability Assessment in the BioMAP Diversity Plus: KF3CT Assay (AID 2283069); settings: primary human keratinocytes with fibroblasts;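 further: total protein by sulforhodamine B staining as a cytotoxicity measure; fitted for both signal gain and loss against DMSO baseline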
# Outline: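 Cytotoxicity was gauged by SRB staining (0.1% SRB, 10% TCA fixation, 560 nm) of parallel cultures at 24 h. The cells were primary human skin keratinocytes co-cultured with fibroblasts, and activity was fitted in both directions against DMSO.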
smiles,measurement,setting,value
c1ccc(Nc2ccc3ccccc3c2)cc1,outcome,[1],inactive
same,outcome,[2],inactive
same,AC50,[3],31.7 µM (active)
same,outcome,[4],inactive
same,outcome,[5],inactive
same,AC50,[6],8.69 µM (active)
same,outcome,[7],inactive
same,AC50,[8],36.2 µM (active)
same,outcome,[9],inactive
same,outcome,[10],inactive
same,AC50,[11],30.7 µM (active)
same,outcome,[12],inactive
same,outcome,[13],inactive
same,AC50,[14],34.9 µM (active)
same,outcome,[15],inactive
same,AC50,[16],33.3 µM (active)
same,AC50,[17],30.1 µM (active)
same,AC50,[18],29.3 µM (active)
same,AC50,[19],36.3 µM (active)
same,AC50,[20],36.9 µM (active)
O=[N+]([O-])C=Cc1ccccc1,AC50,[1],25.7 µM (active)
same,AC50,[2],27.6 µM (active)
same,AC50,[3],10.9 µM (active)
same,outcome,[4],inactive
same,AC50,[5],20 µM (active)
same,AC50,[6],20 µM (active)
same,AC50,[7],20 µM (active)
same,AC50,[8],2.63 µM (active)
same,AC50,[9],8.89 µM (active)
same,AC50,[10],8.66 µM (active)
same,AC50,[11],33.1 µM (active)
same,outcome,[12],inactive
same,AC50,[13],4.35 µM (active)
same,AC50,[14],0.596 µM (active)
same,AC50,[15],2.4 µM (active)
same,AC50,[16],3.96 µM (active)
same,AC50,[17],1.41 µM (active)
same,AC50,[18],4.03 µM (active)
same,AC50,[19],6.18 µM (active)
same,AC50,[20],2.46 µM (active)
COCC(=O)N(c1c(C)cccc1C)N1CCOC1=O,outcome,[1],inactive
same,outcome,[2],inactive
same,outcome,[3],inactive
same,outcome,[4],inactive
same,outcome,[5],inactive
same,outcome,[6],inactive
same,outcome,[7],inactive
same,outcome,[8],inactive
same,outcome,[9],inactive
same,outcome,[10],inactive
same,outcome,[11],inactive
same,outcome,[12],inactive
same,outcome,[13],inactive
same,outcome,[14],inactive
same,outcome,[15],inactive
same,outcome,[16],inactive
same,outcome,[17],inactive
same,outcome,[18],inactive
same,outcome,[19],inactive
same,outcome,[20],inactive
Nc1ccc(-c2ccc(N)c(N)c2)cc1N,outcome,[1],inactive
same,outcome,[2],inactive
same,outcome,[3],inactive
same,outcome,[4],inactive
same,outcome,[5],inactive
same,outcome,[6],inactive
same,AC50,[7],11.3 µM (active)
same,outcome,[8],inactive
same,outcome,[9],inactive
same,AC50,[10],10 µM (active)
same,AC50,[11],20 µM (active)
same,outcome,[12],inactive
same,outcome,[13],inactive
same,outcome,[14],inactive
same,outcome,[15],inactive
same,outcome,[16],inactive
same,AC50,[17],11.7 µM (active)
same,outcome,[18],inactive
same,outcome,[19],inactive
same,outcome,[20],inactive
CC(C)(C)C(=O)CCl,outcome,[1],inactive
same,outcome,[2],inactive
same,AC50,[3],20 µM (active)
same,outcome,[4],inactive
same,outcome,[5],inactive
same,outcome,[6],inactive
same,outcome,[7],inactive
same,outcome,[8],inactive
same,outcome,[9],inactive
same,AC50,[10],11.7 µM (active)
same,outcome,[11],inactive
same,outcome,[12],inactive
same,outcome,[13],inactive
same,outcome,[14],inactive
same,outcome,[15],inactive
same,outcome,[16],inactive
same,AC50,[17],12.2 µM (active)
same,AC50,[18],0.405 µM (active)
same,outcome,[19],inactive
same,outcome,[20],inactive
O=C1C(Cl)=C(Cl)C(=O)C(Cl)=C1Cl,outcome,[1],inactive
same,AC50,[2],20 µM (active)
same,AC50,[3],5.78 µM (active)
same,AC50,[4],20 µM (active)
same,AC50,[5],20 µM (active)
same,outcome,[6],inactive
same,AC50,[7],6.19 µM (active)
same,AC50,[8],20 µM (active)
same,AC50,[9],20 µM (active)
same,AC50,[10],15.3 µM (active)
same,AC50,[11],20 µM (active)
same,outcome,[12],inactive
same,AC50,[13],28.8 µM (active)
same,AC50,[14],1.63 µM (active)
same,AC50,[15],31.4 µM (active)
same,AC50,[16],26.8 µM (active)
same,AC50,[17],11.1 µM (active)
same,AC50,[18],27.1 µM (active)
same,AC50,[19],23.7 µM (active)
same,outcome,[20],inactive
